# Results reported in article PMC8384837, “Expanding the binding specificity for RNA recognition by a PUF domain”.
# Target: PUM1 PUF domain R4-GPA (Homo sapiens, UniProt Q14671 828-1176, N971G;H972P;Q975A)
# Assay: yeast three-hybrid, YBZ-1, SC-Leu-His + 0.5 mM 3-AT, 4 days
# Conditions: tags: N-Gal4 AD-HA kept; label: inside an RPR1-promoter hybrid RNA with tandem MS2 sites; ssRNA
# How it was run: (§1)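 Matching RNA elements and Pumilio-1 PUF domain libraries, randomized at the three base-contacting residues of every repeat, were co-expressed from a centromeric plasmid in strain YBZ-1 (LexA–MS2 coat fusion, HIS3 reporter). The repeat regions were PCR-amplified and Illumina-sequenced from cells grown four days on SC-Leu (input) or SC-Leu-His + 0.5 mM 3-AT (selection). The interaction score is the log change in variant frequency from input to selection. It is computed in log2, with a pseudocount of 1 for absent variants.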
row,Sequence,binding signal
1,GGCUAGAACUAGUGGAUCCCCCGGCGCCCGGCGGCUCGAGCCCGGGUAAGUGUAAAUAGUCUGCAUGCCGCCGGGCGCCAUGCCUGCAGGUCGACUCUAGAAAACAUG,3.16 log2 enrichment (interaction score)
2,GGCUAGAACUAGUGGAUCCCCCGGCGCCCGGCGGCUCGAGCCCGGGUAAGUGUACAUAGUCUGCAUGCCGCCGGGCGCCAUGCCUGCAGGUCGACUCUAGAAAACAUG,2.05 log2 enrichment (interaction score)
3,GGCUAGAACUAGUGGAUCCCCCGGCGCCCGGCGGCUCGAGCCCGGGUAAGUGUAUAUAGUCUGCAUGCCGCCGGGCGCCAUGCCUGCAGGUCGACUCUAGAAAACAUG,1.91 log2 enrichment (interaction score)

# Target: PUM1 PUF domain R4-PYG (Homo sapiens, UniProt Q14671 828-1176, N971P;H972Y;Q975G)
# Assay: as above
# Conditions: tags: N-Gal4 AD-HA kept; label: inside an RPR1-promoter hybrid RNA with tandem MS2 sites; ssRNA
# How it was run: as §1
row,Sequence,binding signal
1,GGCUAGAACUAGUGGAUCCCCCGGCGCCCGGCGGCUCGAGCCCGGGUAAGUGUAAAUAGUCUGCAUGCCGCCGGGCGCCAUGCCUGCAGGUCGACUCUAGAAAACAUG,5.58 log2 enrichment (interaction score)
2,GGCUAGAACUAGUGGAUCCCCCGGCGCCCGGCGGCUCGAGCCCGGGUAAGUGUACAUAGUCUGCAUGCCGCCGGGCGCCAUGCCUGCAGGUCGACUCUAGAAAACAUG,6.89 log2 enrichment (interaction score)
3,GGCUAGAACUAGUGGAUCCCCCGGCGCCCGGCGGCUCGAGCCCGGGUAAGUGUAUAUAGUCUGCAUGCCGCCGGGCGCCAUGCCUGCAGGUCGACUCUAGAAAACAUG,7.83 log2 enrichment (interaction score)
